Bioassay records (PubChem)
Sampled rows, rich in hits. Any-hit rate of the full collection: about 31%.
CYP2C9 act: human CYP2C9 activators, primary screen, biochemical, luminescence | recombinant CYP2C9, luciferin-H conversion; hits give high values; factor 1 = untreated enzyme, 0 = blocked | activation factor at 5 µM | 96,000 tested, 1.4% active;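 active means activation factor of 2 or more for CYP2C9 at a 5 µM dose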
CYP2C19 act: human CYP2C19 activators, primary screen, biochemical, luminescence. Cytochrome P450 2C19 (Homo sapiens), P33261. recombinant CYP2C19, luciferin-H EGE luminescence; hits give high values; 0 = fully inhibited enzyme, 1 = untreated enzyme. activation factor at 5 µM. 96,000 tested, under 10 active;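 active means activation factor of at least 2 at 5 µM in the primary screen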
Target sequence (P33261 whole entry, looked up): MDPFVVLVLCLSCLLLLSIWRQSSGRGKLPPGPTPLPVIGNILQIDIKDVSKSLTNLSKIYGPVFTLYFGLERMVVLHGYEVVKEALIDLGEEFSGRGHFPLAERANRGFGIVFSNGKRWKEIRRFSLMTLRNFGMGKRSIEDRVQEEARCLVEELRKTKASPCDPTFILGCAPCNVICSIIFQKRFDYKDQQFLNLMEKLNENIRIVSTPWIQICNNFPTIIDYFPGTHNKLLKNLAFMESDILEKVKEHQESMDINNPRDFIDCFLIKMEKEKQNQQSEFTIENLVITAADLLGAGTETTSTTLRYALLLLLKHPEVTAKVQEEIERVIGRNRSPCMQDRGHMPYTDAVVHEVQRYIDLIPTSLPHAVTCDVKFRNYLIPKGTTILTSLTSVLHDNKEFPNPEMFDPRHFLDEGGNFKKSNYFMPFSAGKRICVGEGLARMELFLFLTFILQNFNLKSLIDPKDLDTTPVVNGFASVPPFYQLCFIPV
PLAP activator: PLAP enzyme activators, biochemical, luminescence, HTS | activation fold at 20 µM | 96,000 tested, 1.2% active | purified PLAP enzyme, luminescent substrate read-out; hits give high values | AID 696, 2007; in the data active means activation fold above about 2
CYP2C19 inh: blockers of cytochrome P450 2C19 activity – biochemical, luminescence, ADME assay, primary screen; P33261; CYP2C19 Supersomes, luciferin-H EGE luminescence, 30 min; inhibition, % at 5 µM; 96,000 tested, 21% active; AID 778, 2007;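 active means CYP2C19 inhibition above a set limit at 5 µM in the primary screen, cut at about 50% in these data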
CYP2C9 inh: blockers of cytochrome P450 2C9 activity – biochemical, luminescence, ADME assay, primary screen. P11712. CYP2C9 Supersomes, luciferin-H conversion. inhibition, % at 5 µM. 96,000 tested, 20% active. AID 777, 2007;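 active means blocking of liver enzyme CYP2C9 beyond about 50% at 5 µM, limit read from the data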
Large screens that a line does not name were inactive.

COC(=O)c1ccc(NC(=O)CN2CCN(c3ccc(Cl)cc3)CC2)cc1	none
COc1ccccc1/C=N/n1cnnc1	none
CCC(=O)NC(=S)Nc1cccc(Cl)c1N1CCCCC1	none
O=C(CCN1C(=O)c2ccccc2C1=O)OCn1nnc2ccccc2c1=O	none
CC(C)[C@H](N)c1nnc(SCC(=O)c2ccc(Cl)cc2)o1	CYP2C19 inh 99.0, CYP2C9 inh 68.6
CC(C)(C)NC(=O)CSC(=Nc1cccc(F)c1)NC#N	none
Cc1ccccc1-n1c(Cc2cccs2)n[nH]c1=S	none
CCc1cccc2c(C(=O)CSc3nnc(-c4ccoc4C)n3C)c[nH]c12	CYP2C19 inh 65.0, CYP2C9 inh 52.6
CCC(C)[C@@H](C(=O)Nc1ccc(OC)c(OC)c1)N1Cc2ccccc2C1=O (stereo partly drawn)	none
CCOC(=O)C1=C(C)NC(=O)NC1C1CC=CCC1 (stereo not drawn)	CYP2C19 inh 52
CCSc1nc2c(sc3nc(C)cc(C)c32)c(=O)[nH]1	CYP2C9 inh 58
O=C(c1ccncc1)c1ccc(Br)cc1	CYP2C9 inh 62
O=C(CCn1nc(-c2ccccc2)ccc1=O)N1CCN(c2ccccn2)CC1	none
C=CCNC(=O)CCCCCNS(=O)(=O)c1ccc(OC)cc1	none
CCOC(=O)c1ccccc1NC(=O)CSc1nc2ccccc2o1	none
O=C1NC(=O)C2(COC3(CCCC3)OC2)S1	none
CCOc1ccc(C2N(c3ccc(Cl)cc3)C(=O)C3CCCN32)cc1OC (stereo not drawn)	CYP2C19 inh 65
CS(=O)(=O)N1CCN(C(=O)C2c3ccccc3Oc3ccccc32)CC1	CYP2C19 inh 97, CYP2C9 inh 50
COCCNC(=O)C(c1ccco1)N(C(=O)Cn1nnc2ccccc21)c1cc(C)ccc1C (stereo not drawn)	none
CS(=O)(=O)c1ccc2nc(NC(=O)CCC(=O)c3cccs3)sc2c1	none
Cn1c(=O)cc(SCC(=O)N2CCN(c3ccccn3)CC2)c2ccccc21	CYP2C9 inh 62
O=c1sc2ccccc2n1COc1ccccc1	CYP2C19 inh 89, CYP2C9 inh 59
CCOC(=O)c1ccc(-n2[nH]c(-c3ccccc3)cc2=O)cc1	none
Cc1ccc(C(C)NC(=O)/C(C#N)=C\c2c(C)[nH]c3ccccc23)cc1 (stereo not drawn)	CYP2C9 act 2.1
COc1ccc(-c2noc(CCCOc3ccccc3)n2)cc1OC	CYP2C19 inh 90, CYP2C9 inh 79
CCN(CC)CCn1c2ccccc2c2cnc(N)c(C#N)c21	none
CCOC(=O)COc1ccc2c3c(c(=O)oc2c1C)CCC3	CYP2C19 inh 65, CYP2C9 inh 79
COC(=O)Nc1ccc(S(=O)(=O)N(CCO)CCO)cc1	none
CCN(CC)S(=O)(=O)c1cccc(C(=O)Nc2nc3cc4c(cc3s2)OCCO4)c1	CYP2C9 inh 66.9
O=C(CSc1ncnc2c1nnn2-c1ccc(F)cc1)NCC1CCCO1 (stereo not drawn)	none
O=C(c1ccccc1F)N(Cc1ccc2c(c1)OCO2)Cc1cc2cc3c(cc2n2nnnc12)OCO3	CYP2C19 inh 78, CYP2C9 inh 50
O=C(c1cc(-c2ccccc2)nc2ccccc12)N1N=C(C(F)F)CC1(O)C(F)F (stereo not drawn)	CYP2C19 inh 82, CYP2C9 inh 100
Cc1ccc(S(=O)(=O)N2CCCC(c3nc(-c4ccc(C)o4)no3)C2)cc1 (stereo not drawn)	CYP2C19 inh 90.5, CYP2C9 inh 82.6
CCc1ccc2[nH]c(=O)c(CN(CCN(C)C)C(=O)Nc3ccccc3OC)cc2c1	none
Cc1cc2oc(C(=O)NCc3ccc4c(c3)OCO4)c(C)c2cc1C	CYP2C9 inh 55
COCCn1nnnc1C(c1ccc(OC)c(OC)c1)N1CCN(c2nc3ccccc3s2)CC1 (stereo not drawn)	CYP2C9 inh 69.3
O=C(NCc1ccccc1F)c1cccs1	CYP2C19 inh 59
Cc1ccc(CN2CC(C(=O)O)CC2=O)cc1 (stereo not drawn)	none
CCOC(=O)c1ccc(NC(=O)CC2C(=O)N(c3ccc(F)cc3)C(=O)N2CCC(C)C)cc1 (stereo not drawn)	CYP2C19 inh 53.7
O=C(CSc1nnc(Cc2ccccc2)n1-c1cccc(Cl)c1)N1CCOCC1	none
CC(C)Sc1nc(N)nc(-c2cccs2)c1C#N	CYP2C9 inh 74.6
Cc1cccc(C2(c3cccc(C)c3)OC(=O)c3ccccc32)c1	CYP2C9 inh 61.8
CCC(C)(C)n1nnnc1CN(Cc1cc2cc(OC)c(OC)cc2[nH]c1=O)C1CCCC1	none
CCOC(=O)C(/C=C(\C#N)C(=O)OCC)=C(/N)N1CCN(c2ccc(Cl)cc2)CC1	none
Cc1cc(C)nc(NCC(O)CNc2ccccc2C)n1 (stereo not drawn)	none
Cc1c(OCc2nn[nH]n2)ccc2c3c(c(=O)oc12)CCCC3	CYP2C19 inh 67, CYP2C9 inh 94
C=C(Cl)COc1ccc2c(CCCC)cc(=O)oc2c1	CYP2C19 inh 91, CYP2C9 inh 92
CN(C)S(=O)(=O)c1cccc(C(=O)Nc2cc(Cl)cc(Cl)c2)c1	CYP2C9 inh 98.2
Cc1cccc2c(SCC(=O)NCC3CCCO3)nc(-c3ccc(F)cc3)nc12 (stereo not drawn)	CYP2C19 inh 52
COc1ccc(N(CC(=O)Nc2cccc(C)c2C)S(=O)(=O)c2c(C)n[nH]c2C)cc1	CYP2C19 inh 54, CYP2C9 inh 51
CCC(=O)Nc1cc(Cl)ccc1N1CCN(C(=O)CC)CC1	none
CC1CCC(NC(=O)c2cnccn2)CC1 (stereo not drawn)	none
COc1ccc(C2N(S(=O)(=O)c3ccc(C)cc3)CCN2S(=O)(=O)c2ccc(C)cc2)cc1	CYP2C19 inh 96, CYP2C9 inh 90
Cc1occc1-c1nnc(SCC(=O)c2ccccc2)n1CC1CCCO1 (stereo not drawn)	none
CC(NC(=O)c1ccco1)C(=O)OCc1cccc(Cl)c1 (stereo not drawn)	none
Cc1ccc(-c2noc(CCC(=O)NCCN3CCN(Cc4ccccc4)CC3)n2)cc1	CYP2C19 inh 51, CYP2C9 inh 62
C=CCn1c(SCC(=O)Nc2nc(C)cs2)nnc1C(CO)NC(=O)c1ccccc1 (stereo not drawn)	none
O=C(CN1C(=O)NC2(CCCCCCC2)C1=O)N1CCOCC1	none
CCCCC(=O)NC1(C(F)(F)F)C(=O)Nc2c1c(=O)[nH]c(=O)n2Cc1ccco1 (stereo not drawn)	none
CCOC(=O)Cn1c(S(=O)(=O)Cc2ccccc2)nc2ccccc21	none
COc1ccc(-c2oc(NC(C)=O)c(C#N)c2-c2ccc(OC)cc2)cc1	CYP2C19 inh 57, CYP2C9 inh 72
O=C(Cn1cnc2c(cnn2-c2ccc(F)cc2)c1=O)OCc1ccccc1	none
CCOC(=O)c1ccc(NC(=S)NCCc2ccccc2)cc1	CYP2C9 inh 66
CCN(CC)CC(O)COc1ccc2c(c1)OCO2 (stereo not drawn)	none
Cc1onc(-c2c(Cl)cccc2Cl)c1C(=O)N1CCc2ccccc21	CYP2C19 inh 88, CYP2C9 inh 85
